# From PubChem BioAssay AID1159580 (chemical genetic matrix, 2015)
# Among all 5,500 compounds or so, about 2,000 (36%) were called active. Roughly 18% stayed inconclusive and do not appear here. The list shows a part of the results. A number with no mark means an inactive call. Cut-off read from the data, not from the text of the source: active = normalized growth mostly below about 0.91 (no sharp cut-off); inconclusive = no clear call, values can overlap the other calls; inactive = mostly above about 0.92.
# Assay: chemical genetic growth profiling, strain panel (AID 1159580);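 note: tested at 20 µM; growth read once vehicle control cultures reached saturation at 30 °C; 1 = growth at the plate median or of vehicle wells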
# Details: S. cerevisiae deletion strains, growth OD
structure (smiles),measurement,setting,value
Cc1ccc(-c2nn(-c3ccccc3)c(=O)c3ccccc23)cc1C,normalized growth,"locus YAL013W, strain DEP1, stronger effect = lower value",0.953
same,normalized growth,"locus YBR229C, strain ROT2, stronger effect = lower value",0.968
same,normalized growth,"locus YCL061C, strain MRC1, stronger effect = lower value",0.967
same,normalized growth,"locus YDL101C, strain DUN1, stronger effect = lower value",0.957
same,normalized growth,"locus YDR150W, strain NUM1, stronger effect = lower value",0.978
same,normalized growth,"locus YEL061C, strain CIN8, stronger effect = lower value",0.908 (active)
same,normalized growth,"locus YGR078C, strain PAC10, stronger effect = lower value",0.955
same,normalized growth,"locus YGR229C, strain SMI1, stronger effect = lower value",0.984
same,normalized growth,"locus YHR030C, strain SLT2, stronger effect = lower value",0.504 (active)
same,normalized growth,"locus YHR087W, strain rtc3, stronger effect = lower value",0.922
same,normalized growth,"locus YJL187C, strain SWE1, stronger effect = lower value",0.979
same,normalized growth,"locus YJR043C, strain POL32, stronger effect = lower value",0.998
same,normalized growth,"locus YJR075W, strain HOC1, stronger effect = lower value",0.908
same,normalized growth,"locus YKL190W, strain CNB1, stronger effect = lower value",0.977
same,normalized growth,"locus YLR039C, strain RIC1, stronger effect = lower value",0.634 (active)
same,normalized growth,"locus YLR058C, strain SHM2 (second series), stronger effect = lower value",0.967
same,normalized growth,"locus YLR085C, strain ARP6, stronger effect = lower value",0.736 (active)
same,normalized growth,"locus YLR262C, strain YPT6, stronger effect = lower value",0.629 (active)
same,normalized growth,"locus YML094W, strain GIM5, stronger effect = lower value",0.922
same,normalized growth,"locus YMR219W, strain ESC1, stronger effect = lower value",0.962
same,normalized growth,"locus YMR263W, strain SAP30, stronger effect = lower value",0.937
same,normalized growth,"locus YNL153C, strain GIM3, stronger effect = lower value",0.992
same,normalized growth,"locus YNL298W, strain CLA4 (second series), stronger effect = lower value",0.936
same,normalized growth,"locus YNL322C, strain KRE1, stronger effect = lower value",0.964
same,normalized growth,"locus YNR030W, strain Alg12, stronger effect = lower value",0.918
same,normalized growth,"locus YOL006C, strain TOP1, stronger effect = lower value",0.804
same,normalized growth,"locus YPL055C, strain LGE1, stronger effect = lower value",0.928
same,normalized growth,"locus YPL241C, strain CIN2, stronger effect = lower value",0.917
same,normalized growth,"locus YPR135W, strain CTF4, stronger effect = lower value",0.612 (active)
